# Screen size: about 220,000 compounds; about 16,000 (7.3%) were called active. Where a call stands in place of a potency, no number is given. Not shown: some 25% with an inconclusive outcome. The sample holds actives, similar compounds and a random draw of the others, so the mix is not that of the screen. Calls follow the shape of the dose curve; as a rule, active = well fitted inhibition curve with a large enough effect (not every such curve was filed as active); inconclusive = small, poorly fitted or top-dose-only effect, or another doubt; inactive = no such curve, though single readings can be large or run the other way.
# Target: Aldehyde dehydrogenase 1A1 (Homo sapiens) (UniProt P00352)
# Assay: qHTS Assay for Inhibitors of Aldehyde Dehydrogenase 1 (ALDH1A1)
# Settings: Purified ALDH1A1, NADH fluorescence, propionaldehyde substrate; series mostly up to 75.3 µM
# Potency is read from the fitted curve at half-maximal effect.
# Sequence of Aldehyde dehydrogenase 1A1 (Homo sapiens) (P00352 whole entry, looked up): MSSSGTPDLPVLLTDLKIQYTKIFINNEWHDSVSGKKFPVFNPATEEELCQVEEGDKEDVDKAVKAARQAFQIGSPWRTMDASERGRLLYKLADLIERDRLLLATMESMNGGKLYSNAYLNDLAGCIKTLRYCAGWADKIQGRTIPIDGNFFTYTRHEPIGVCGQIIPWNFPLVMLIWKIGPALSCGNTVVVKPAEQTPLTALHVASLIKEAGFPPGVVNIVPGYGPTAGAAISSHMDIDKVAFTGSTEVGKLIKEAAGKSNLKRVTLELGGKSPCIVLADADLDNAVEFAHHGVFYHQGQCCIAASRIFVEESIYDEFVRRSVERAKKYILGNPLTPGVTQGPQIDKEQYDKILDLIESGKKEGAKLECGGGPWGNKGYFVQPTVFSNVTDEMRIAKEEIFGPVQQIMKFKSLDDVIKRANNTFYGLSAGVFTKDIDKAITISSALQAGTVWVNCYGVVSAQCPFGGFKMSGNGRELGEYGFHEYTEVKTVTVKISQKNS
row,SMILES,Potency
1,COc1ccccc1-n1ccnc1SCC(=O)NC(C)(C)C,inactive
2,COc1ccccc1/C=C/C=N/n1c(-c2ccc(Cl)cc2Cl)n[nH]c1=S,20 µM (active)
3,COc1ccc(/C=C(\C#N)C(=O)ONC2=NCCCCC2)cc1,35.5 µM (active)
4,O=C1/C(=C\c2cccnc2)CN(Cc2ccccc2)C/C1=C\c1cccnc1,7.94 µM (active)
5,CC1CCCCC1NC(=O)CCS(=O)(=O)c1cccc2nonc12 (configuration not stated),10 µM (active)
6,COC(=O)c1ccccc1NC(=O)CSc1nnnn1C,inactive
7,COc1ccc(C)cc1NC(=O)CCC(=O)Nc1nnc(C(F)(F)F)s1,inactive
8,Cc1cc(C(=O)COC(=O)CNC(=O)c2ccc(F)cc2)c(C)n1Cc1ccco1,inactive
9,O=C1CC2(CC(c3ccc(Cl)cc3)=NO2)C(=O)N1c1ccccc1 (configuration not stated),inactive
10,CC1CCN(C(=S)NC2CC3CCC2C3)CC1 (configuration not stated),inactive
11,Cc1ccc(C(=O)OC2CCCN(C)C2)cc1 (configuration not stated),inactive
12,O=C(/C=C/c1ccc(Cl)cc1)Nc1ccc(Br)cn1,inactive
13,Cc1ccsc1/C=C1\SC(N2CCOCC2)=NC1=O,14.1 µM (active)
14,NC(=O)C[n+]1cccc(C(N)=O)c1,inactive
15,CC(=O)NC1(c2ccc(F)cc2)CCN(C(=O)c2c(F)cccc2F)CC1,inactive
16,Cc1cccc(NC(=O)c2nnn(-c3cccc(C(F)(F)F)c3)c2N)c1,inactive

row,SMILES,Potency
1,Cc1nc(N)[nH]c(=O)c1Oc1cccc(C(F)(F)F)c1,inactive
2,CN1CCN(C(CNS(=O)(=O)c2cccs2)c2cccnc2)CC1 (configuration not stated),inactive
3,CC(C)n1c(=S)[nH]c2cc(C(F)(F)F)ccc21,31.6 µM (active)
4,CCCC1(C(=O)OC)NC(c2ccco2)C2C(=O)N(C)C(=O)C21 (configuration not stated),inactive
5,Cc1ccc(S(=O)(=O)N/N=C\c2cc3c(cc2[N+](=O)[O-])OCO3)cc1,1.26 µM (active)
6,Cc1nc2ccccc2c(=O)n1CCCn1ccnc1,inactive
7,Cc1cc(C)cc(NC(=O)N(C)Cc2ccccc2)c1,inactive
8,Cc1ccc(NC(=O)CSc2nnc(COc3ccccc3C)o2)cc1,inactive
9,CCc1nc2sc(C(=O)O)c(N)c2c2c1CCCC2,inactive
10,C#CC(C)(C)NC(=O)CSc1nc2c(c(=O)n(C)c(=O)n2C)n1CCCC,inactive
11,CCCC(=O)Nc1cc(OCC)c(NC(=O)NC2CCCCC2)cc1OCC,inactive
12,Cc1ccc(NC(=O)OCCNC(=O)c2ccncc2)cc1,inactive
13,N#Cc1c(-c2ccc(F)cc2)nc(-c2ccccc2)[nH]c1=O,inactive
14,CCCCCC(=O)Nc1ccc(C(=O)N/N=C/c2ccc([N+](=O)[O-])cc2)cc1,inactive
15,COc1cc(OC)c2c(-c3cccc(-c4cccc(N)c4)c3)cc(=O)oc2c1,inactive
16,COc1ccc(N=C2SC(C(=O)Nc3ccc(F)cc3)CC(=O)N2C)cc1 (configuration not stated),inactive
